Measurements as given in PMC11062922 (Nature Chemical Biology, 2023).
Like-named read-outs stand apart in the source and are kept apart here.

Experiments:
ADRBK1 = system: ADRBK1; design: species or system human, MV4-11 + K-562 + COLO205 + SK-N-BE2 + OVCAR-8; conditions: read-out: apparent Kd, compound concentrations: 100 nM and 1000 nM (sheet 'Samples'), n = 1
PIK3C3 = system: PIK3C3; design: species or system human, MV4-11 + K-562 + COLO205 + SK-N-BE2 + OVCAR-8; conditions: read-out: apparent Kd; compound concentrations: 100 nM and 1000 nM (sheet 'Samples'), CATDS: 0.27683551604583601; n = 1
PIK3CB = system: PIK3CB; design: species or system human, MV4-11 + K-562 + COLO205 + SK-N-BE2 + OVCAR-8; conditions: read-out: apparent Kd; compound concentrations: 100 nM and 1000 nM (sheet 'Samples'), CATDS: 0.86026286553543596; n = 1
AIFM1 = system: AIFM1; design: species or system human, MV4-11 + K-562 + COLO205 + SK-N-BE2 + OVCAR-8; conditions: read-out: apparent Kd; compound concentrations: 100 nM and 1000 nM (sheet 'Samples'), CATDS: 7.0265848272952805E-2; n = 1
CLK1 = system: CLK1; design: species or system human, MV4-11 + K-562 + COLO205 + SK-N-BE2 + OVCAR-8; conditions: read-out: apparent Kd; compound concentrations: 100 nM and 1000 nM (sheet 'Samples'), CATDS: 0.104887627590219; n = 1
CLK4 = system: CLK4; design: species or system human, MV4-11 + K-562 + COLO205 + SK-N-BE2 + OVCAR-8; conditions: read-out: apparent Kd; compound concentrations: 100 nM and 1000 nM (sheet 'Samples'), CATDS: 9.5715512322220406E-2; n = 1
CSNK1G1 = system: CSNK1G1; design: species or system human, MV4-11 + K-562 + COLO205 + SK-N-BE2 + OVCAR-8; conditions: read-out: apparent Kd; compound concentrations: 100 nM and 1000 nM (sheet 'Samples'), CATDS: 5.5121042551324002E-2; n = 1
DAPK3 = system: DAPK3; design: species or system human, MV4-11 + K-562 + COLO205 + SK-N-BE2 + OVCAR-8; conditions: read-out: apparent Kd; compound concentrations: 100 nM and 1000 nM (sheet 'Samples'), CATDS: 8.3155449206082505E-2; n = 1
DCTPP1 = system: DCTPP1; design: species or system human, MV4-11 + K-562 + COLO205 + SK-N-BE2 + OVCAR-8; conditions: read-out: apparent Kd; compound concentrations: 100 nM and 1000 nM (sheet 'Samples'), CATDS: 5.7600915047594299E-2; n = 1
FN3KRP = system: FN3KRP; design: species or system human, MV4-11 + K-562 + COLO205 + SK-N-BE2 + OVCAR-8; conditions: read-out: apparent Kd; compound concentrations: 100 nM and 1000 nM (sheet 'Samples'), CATDS: 6.5569795708597098E-2; n = 1
FN3K = system: FN3K; design: species or system human, MV4-11 + K-562 + COLO205 + SK-N-BE2 + OVCAR-8; conditions: read-out: apparent Kd; compound concentrations: 100 nM and 1000 nM (sheet 'Samples'), CATDS: 6.57741887652563E-2; n = 1
MAPK3 = system: MAPK3; design: species or system human, MV4-11 + K-562 + COLO205 + SK-N-BE2 + OVCAR-8; conditions: read-out: apparent Kd; compound concentrations: 100 nM and 1000 nM (sheet 'Samples'), CATDS: 8.8800747421998102E-2; n = 1
NEK2 = system: NEK2; design: species or system human, MV4-11 + K-562 + COLO205 + SK-N-BE2 + OVCAR-8; conditions: read-out: apparent Kd; compound concentrations: 100 nM and 1000 nM (sheet 'Samples'), CATDS: 7.0168858397625197E-2; n = 1
PBK = system: PBK; design: species or system human, MV4-11 + K-562 + COLO205 + SK-N-BE2 + OVCAR-8; conditions: read-out: apparent Kd; compound concentrations: 100 nM and 1000 nM (sheet 'Samples'), CATDS: 7.2795732103844296E-2; n = 1
Q6ZSR9 = Q6ZSR9 (human, UniProt Q6ZSR9); design: species or system MV4-11 + K-562 + COLO205 + SK-N-BE2 + OVCAR-8; conditions: read-out: apparent Kd; compound concentrations: 100 nM and 1000 nM (sheet 'Samples'), CATDS: 6.3978551473772294E-2; n = 1
RABL3 = system: RABL3; design: species or system human, MV4-11 + K-562 + COLO205 + SK-N-BE2 + OVCAR-8; conditions: read-out: apparent Kd; compound concentrations: 100 nM and 1000 nM (sheet 'Samples'), CATDS: 7.0827671495760899E-2; n = 1
TESK1 = system: TESK1; design: species or system human, MV4-11 + K-562 + COLO205 + SK-N-BE2 + OVCAR-8; conditions: read-out: apparent Kd; compound concentrations: 100 nM and 1000 nM (sheet 'Samples'), CATDS: 6.7543584282145103E-2; n = 1
AGK = system: AGK; design: species or system human, MV4-11 + K-562 + COLO205 + SK-N-BE2 + OVCAR-8; conditions: read-out: apparent Kd; compound concentrations: 100 nM and 1000 nM (sheet 'Samples'), CATDS: 0.56358245780801897; n = 1
MAP2K2 = system: MAP2K2; design: species or system human, MV4-11 + K-562 + COLO205 + SK-N-BE2 + OVCAR-8; conditions: read-out: apparent Kd; compound concentrations: 100 nM and 1000 nM (sheet 'Samples'), CATDS: 0.44930961839154798; n = 1
RIOK2 = system: RIOK2; design: species or system human, MV4-11 + K-562 + COLO205 + SK-N-BE2 + OVCAR-8; conditions: read-out: apparent Kd; compound concentrations: 100 nM and 1000 nM (sheet 'Samples'), CATDS: 0.50694616971053197; n = 1

Q6ZSR9, sequence (Q6ZSR9 whole entry, looked up): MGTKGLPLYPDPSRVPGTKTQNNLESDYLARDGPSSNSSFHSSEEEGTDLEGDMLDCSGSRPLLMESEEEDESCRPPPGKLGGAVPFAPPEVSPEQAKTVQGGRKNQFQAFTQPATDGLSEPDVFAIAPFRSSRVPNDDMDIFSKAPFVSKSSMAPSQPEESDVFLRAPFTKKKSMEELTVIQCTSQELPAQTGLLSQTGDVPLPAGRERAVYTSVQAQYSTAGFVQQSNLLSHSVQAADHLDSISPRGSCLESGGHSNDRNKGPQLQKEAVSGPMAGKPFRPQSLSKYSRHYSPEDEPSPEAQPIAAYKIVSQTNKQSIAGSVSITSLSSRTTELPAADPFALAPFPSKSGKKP

`Cc1cccc(Cn2ccn3c(=O)cc(N4CCOCC4)nc23)c1` [GSK2297542A] showed a potency estimated from few doses (ADRBK1; CATDS: 0.236668950824271) of 1590 nM, a potency estimated from few doses (PIK3C3) of 886 nM and a potency estimated from few doses (PIK3CB) of 48.3 nM.

With `O=C1N=C(NCCc2ccc(F)cc2)S/C1=C\c1ccc2ncccc2c1` [RO4508340-000] the potency estimated from few doses (AIFM1) was 1310 nM, the potency estimated from few doses (CLK1) was 643 nM and the potency estimated from few doses (CLK4) was 744 nM. The potency estimated from few doses (CSNK1G1) was 2380 nM, the potency estimated from few doses (DAPK3) was 948 nM and the potency estimated from few doses (DCTPP1) was 2100 nM. The potency estimated from few doses (FN3KRP) was 1530 nM, the potency estimated from few doses (FN3K) was 1520 nM and the potency estimated from few doses (MAPK3) was 844 nM. The potency estimated from few doses (NEK2) was 1320 nM, the potency estimated from few doses (PBK) was 1220 nM and the potency estimated from few doses (Q6ZSR9) was 1620 nM. It also gave a potency estimated from few doses (RABL3) of 1290 nM and a potency estimated from few doses (TESK1) of 1430 nM.

Work on `Cc1ccc(S(=O)(=O)Nc2ccc(Nc3nccc(Nc4cccc5[nH]ncc45)n3)cc2)cc1` [GSK581271A] yielded a potency estimated from few doses (AGK) of 1530 nM and a potency estimated from few doses (MAP2K2) of 2420 nM.

For `CCS(=O)(=O)c1ccc(OC)c(Nc2ncc(-c3ccccc3Cl)o2)c1` [GW622055X], the potency estimated from few doses (ADRBK1; CATDS: 0.49324160998550998) was 1780 nM and the potency estimated from few doses (RIOK2) was 1680 nM.
